Results taken from PubChem BioAssay (NCATS).
Where “and” joins values, the source holds several entries; their conditions need not be identical. Identical values can stand only once. Inconclusive results are not listed. Entries that show only a call come without a potency. Calls of active or inactive are those of the source. Unless noted, the call rests on the fitted dose curve; in most records, active means well fitted curve in the direction sought with a large enough effect; inconclusive means small, poorly fitted or top-dose-only effect, or another doubt; inactive means no such curve, though single readings can be large; an effect the other way counts as inactive or inconclusive.

Key:
[1] = P-glycoprotein substrates identified in KB-8-5-11 adenocarcinoma cell line, qHTS therapeutic library screen (AID 1346987); further: nearly all actives have a fitted effect of over 65% in size; further: potency means the concentration at half of the fitted maximal effect
How it was run: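 KB-8-5-11: colchicine-selected sub-line of KB-3-1 over-expressing P-gp; assay medium lacked colchicine. 72 h drug exposure at 37 degree C, CellTiter-Glo.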

[2] = NS1 protein of Zika virus - qHTS assay to identify small molecule inhibitors in human HEK 293 cells (AID 1347053); further: nearly all actives have a fitted effect of over 55% in size; further: potency means the concentration at half of the fitted maximal effect
How it was run: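 Inhibition of NS1 expression was scored in HEK 293 cells given compound 1 h ahead of MR766 virus (MOI = 0.5). Following 24 h at 37 C, two anti-NS1 antibodies generated a TR-FRET signal, scaled between uninfected and infected controls.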

[3] = qHTS for Inhibitors of the Functional Ribonucleoprotein Complex (vRNP) of Lassa (LASV) Arenavirus: LASV Primary Screen - GLuc reporter signal (AID 1347082; calls by dose curve; tested in HEK293 reporter line; further: nearly all actives have a fitted effect of over 60% in size; further: potency means the concentration at half of the fitted maximal effect)
[4] = qHTS for Inhibitors of the Functional Ribonucleoprotein Complex (vRNP) of Lassa (LASV) Arenavirus: Viability assay - alamar blue signal for LASV Primary Screen (AID 1347083; calls by dose curve; tested in HEK293 reporter line; further: nearly all actives have a fitted effect of over 80% in size; further: potency means the concentration at half of the fitted maximal effect)
[5] = qHTS for Inhibitors of the Functional Ribonucleoprotein Complex (vRNP) of Lymphocytic Choriomeningitis Arenaviruses (LCMV): Viability assay - alamar blue signal for LCMV Primary Screen (AID 1347085; calls by dose curve; tested in HEK293 reporter line; further: nearly all actives have a fitted effect of over 80% in size; further: potency means the concentration at half of the fitted maximal effect)
[6] = molecular target: Nucleoprotein (Lymphocytic choriomeningitis virus (strain Armstrong)) (UniProt P09992); test: qHTS for Inhibitors of the Functional Ribonucleoprotein Complex (vRNP) of Lymphocytic Choriomeningitis Arenaviruses (LCMV): LCMV Primary Screen - GLuc reporter signal (AID 1347086; calls by dose curve; further: nearly all actives have a fitted effect of over 70% in size; further: potency means the concentration at half of the fitted maximal effect)
Nucleoprotein (Lymphocytic choriomeningitis virus (strain Armstrong)), sequence (P09992 whole entry, looked up): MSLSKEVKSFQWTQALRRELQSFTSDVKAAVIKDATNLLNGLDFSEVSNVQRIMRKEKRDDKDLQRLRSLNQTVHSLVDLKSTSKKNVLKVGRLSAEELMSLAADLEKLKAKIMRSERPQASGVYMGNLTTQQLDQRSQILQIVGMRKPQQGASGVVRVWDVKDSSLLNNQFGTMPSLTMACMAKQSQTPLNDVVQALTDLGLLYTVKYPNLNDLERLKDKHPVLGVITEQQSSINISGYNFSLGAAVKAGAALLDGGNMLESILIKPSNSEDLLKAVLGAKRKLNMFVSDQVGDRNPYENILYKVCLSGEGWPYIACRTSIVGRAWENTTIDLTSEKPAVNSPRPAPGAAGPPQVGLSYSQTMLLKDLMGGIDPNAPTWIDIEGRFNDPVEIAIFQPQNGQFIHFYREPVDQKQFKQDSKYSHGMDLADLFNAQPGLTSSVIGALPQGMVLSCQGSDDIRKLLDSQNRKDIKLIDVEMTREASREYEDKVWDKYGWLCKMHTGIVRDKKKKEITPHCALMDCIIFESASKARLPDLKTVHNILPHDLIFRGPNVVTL

[7] = qHTS of pediatric cancer cell lines to identify multiple opportunities for drug repurposing: Primary screen for TC32 cells (AID 1347089); further: nearly all actives have a fitted effect of over 60% in size; further: potency means the concentration at half of the fitted maximal effect
How it was run: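 In the primary qHTS, MIPE compounds were tested at 11 concentrations (0.78 nM to 46 µM) and NPC compounds at 8 (0.59 nM to 46 µM) on TC32 cells for 48 h. CellTiter-Glo luminescence gave viability.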

[8] = qHTS of pediatric cancer cell lines to identify multiple opportunities for drug repurposing: Primary screen for SJ-GBM2 cells (AID 1347091); further: potency means the concentration at half of the fitted maximal effect
How it was run: (§1)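 Cell viability, CellTiter-Glo luminescence; 500-1,000 cells/well, 8- or 11-point titration, 48 h compound exposure at 37 degrees C, 5% CO2. Controls: DMSO neutral, bortezomib 2.3 µM final as positive.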

[9] = qHTS of pediatric cancer cell lines to identify multiple opportunities for drug repurposing: Primary screen for A673 cells (AID 1347092); further: nearly all actives have a fitted effect of over 45% in size; further: potency means the concentration at half of the fitted maximal effect
How it was run: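 48 h compound exposure, A673, 500-1,000 cells/well, 37 degrees C/5% CO2. MIPE: 11-point, 0.78 nM-46 µM; NPC: 8-point, 0.59 nM-46 µM (final). Readout CellTiter-Glo luminescence after 15 min RT.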

[10] = qHTS of pediatric cancer cell lines to identify multiple opportunities for drug repurposing: Primary screen for SK-N-MC cells (AID 1347093); further: potency means the concentration at half of the fitted maximal effect
How it was run: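 Metabolically active cells were quantified by ATP-dependent luminescence (CellTiter-Glo, 15 min at room temperature) following 48 h treatment. Cells had been plated at 500-1,000 per well and settled for 5 h beforehand.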

[11] = qHTS of pediatric cancer cell lines to identify multiple opportunities for drug repurposing: Primary screen for BT-37 cells (AID 1347094); further: potency means the concentration at half of the fitted maximal effect
How it was run: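 Following a 5-hour attachment period, cells at 500-1,000/well received compounds and were cultured for 48 hours. CellTiter-Glo was added and luminescence read to estimate viable, metabolically active cells.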

[12] = qHTS of pediatric cancer cell lines to identify multiple opportunities for drug repurposing: Primary screen for DAOY cells (AID 1347090); further: nearly all actives have a fitted effect of over 55% in size; further: potency means the concentration at half of the fitted maximal effect
How it was run: as §1

[13] = molecular target: T1, Tyrosine-protein phosphatase non-receptor type substrate 1 (Homo sapiens) + Leukocyte surface antigen CD47 (Homo sapiens) (UniProt P78324+Q08722); test: CD47-SIRPalpha protein protein interaction - HTRF assay qHTS validation (AID 1347058; active means well fitted curve in the direction sought with a large enough effect in the signal ratio, not every such curve was filed as active; the % refers to the signal ratio;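 further: recombinant soluble extracellular CD47 with His tag and biotinylated SIRPalpha domains; series mostly up to about 38 µM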)
T1 sequence (P78324 whole entry, looked up, the tested form may be a part): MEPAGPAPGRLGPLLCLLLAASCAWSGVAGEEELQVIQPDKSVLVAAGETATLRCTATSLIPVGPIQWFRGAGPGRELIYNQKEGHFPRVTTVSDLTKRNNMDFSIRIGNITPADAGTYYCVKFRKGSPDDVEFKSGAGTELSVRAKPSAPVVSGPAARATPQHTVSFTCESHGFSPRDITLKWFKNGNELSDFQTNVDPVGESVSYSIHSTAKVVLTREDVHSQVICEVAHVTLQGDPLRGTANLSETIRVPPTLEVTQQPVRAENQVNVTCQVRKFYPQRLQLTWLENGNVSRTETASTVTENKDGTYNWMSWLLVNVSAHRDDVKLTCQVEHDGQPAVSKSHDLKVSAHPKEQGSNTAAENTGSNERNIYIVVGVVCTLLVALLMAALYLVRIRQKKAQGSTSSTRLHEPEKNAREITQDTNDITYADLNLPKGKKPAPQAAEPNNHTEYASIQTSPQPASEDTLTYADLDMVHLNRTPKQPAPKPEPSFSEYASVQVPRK
T1 sequence (Q08722 whole entry, looked up, the tested form may be a part): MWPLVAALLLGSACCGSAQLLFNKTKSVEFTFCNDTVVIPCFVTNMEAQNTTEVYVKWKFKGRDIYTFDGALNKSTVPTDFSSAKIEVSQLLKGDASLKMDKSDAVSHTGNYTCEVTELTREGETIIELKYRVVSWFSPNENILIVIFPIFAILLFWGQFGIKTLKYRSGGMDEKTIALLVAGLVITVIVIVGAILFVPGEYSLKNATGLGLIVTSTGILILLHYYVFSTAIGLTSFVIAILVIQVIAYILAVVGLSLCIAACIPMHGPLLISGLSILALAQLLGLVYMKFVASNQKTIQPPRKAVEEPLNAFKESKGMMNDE
How it was run: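 TR-FRET read (Ch1/Ch2 ratio) of soluble extracellular CD47 and Avi-biotinylated SIRPalpha domains in PBS pH 7.4 with 0.05% IGEPAL; 7-point compound titration. Sequential 30 min room-temperature steps; non-biotinylated SIRPalpha as control inhibitor.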

[14] = Natriuretic polypeptide receptor (hNpr1) antagonism - Pilot counterscreen GloSensor control cell line (AID 1347045; calls by dose curve; further: series mostly up to about 38 µM)
How it was run: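 HEK293 cells carrying the GloSensor cGMP sensor (GIP/pGS-40F) were loaded with 2% GloSensor reagent for 2 h, exposed to compounds for 30 min, and then stimulated with 50 uM sodium nitroprusside for 20 min at room temperature.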

[15] = molecular target: Atrial natriuretic peptide receptor 1 (Homo sapiens) (UniProt P16066); test: Natriuretic polypeptide receptor (hNpr1) antagonism - Pilot screen (AID 1347049; calls by dose curve;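 further: agonist-evoked cGMP luminescence read 20 min after hNppA addition; series mostly up to about 58 µM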)
Atrial natriuretic peptide receptor 1 (Homo sapiens), sequence (P16066 whole entry, looked up): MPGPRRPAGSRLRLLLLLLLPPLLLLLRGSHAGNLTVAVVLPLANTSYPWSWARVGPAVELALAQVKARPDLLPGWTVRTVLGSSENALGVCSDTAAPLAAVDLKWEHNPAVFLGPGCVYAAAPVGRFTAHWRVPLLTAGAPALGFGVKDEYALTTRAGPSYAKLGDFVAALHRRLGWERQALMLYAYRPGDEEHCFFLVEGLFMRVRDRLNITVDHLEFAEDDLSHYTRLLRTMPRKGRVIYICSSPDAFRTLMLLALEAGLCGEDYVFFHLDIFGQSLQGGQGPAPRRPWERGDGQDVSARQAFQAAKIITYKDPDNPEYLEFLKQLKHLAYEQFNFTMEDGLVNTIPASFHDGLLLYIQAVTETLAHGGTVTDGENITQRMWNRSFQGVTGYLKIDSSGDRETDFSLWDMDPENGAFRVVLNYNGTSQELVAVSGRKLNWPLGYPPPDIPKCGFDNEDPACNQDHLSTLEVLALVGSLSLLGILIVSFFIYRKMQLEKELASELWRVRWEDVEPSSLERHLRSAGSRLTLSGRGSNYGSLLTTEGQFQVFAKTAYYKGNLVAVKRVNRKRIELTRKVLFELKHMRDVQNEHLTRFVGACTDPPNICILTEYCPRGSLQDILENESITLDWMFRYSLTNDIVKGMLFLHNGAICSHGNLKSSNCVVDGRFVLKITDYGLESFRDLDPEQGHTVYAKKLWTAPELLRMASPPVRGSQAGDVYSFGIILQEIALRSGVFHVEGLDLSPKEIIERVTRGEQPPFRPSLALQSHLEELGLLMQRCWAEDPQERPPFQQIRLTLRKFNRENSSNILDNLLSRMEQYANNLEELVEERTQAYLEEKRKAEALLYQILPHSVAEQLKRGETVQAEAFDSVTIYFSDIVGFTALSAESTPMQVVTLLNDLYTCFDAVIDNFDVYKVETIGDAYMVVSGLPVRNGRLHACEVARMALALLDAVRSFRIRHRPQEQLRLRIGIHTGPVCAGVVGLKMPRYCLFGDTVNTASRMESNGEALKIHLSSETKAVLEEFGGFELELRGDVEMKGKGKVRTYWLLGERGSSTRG
How it was run: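 Readout is cGMP-driven firefly luciferase luminescence in HEK293 cells carrying hNpr1 and a PDE5-domain GloSensor, read before and 20 min after 0.1 nM hNppA stimulation. Cells had 2% substrate reagent for 2 h and test compound for 30 min.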

[16] = molecular target: Atrial natriuretic peptide receptor 2 (Homo sapiens) (UniProt P20594); test: Natriuretic polypeptide receptor (hNpr2) antagonism - Pilot subtype selectivity assay (AID 1347050; calls by dose curve)
Atrial natriuretic peptide receptor 2 (Homo sapiens), sequence (P20594 whole entry, looked up): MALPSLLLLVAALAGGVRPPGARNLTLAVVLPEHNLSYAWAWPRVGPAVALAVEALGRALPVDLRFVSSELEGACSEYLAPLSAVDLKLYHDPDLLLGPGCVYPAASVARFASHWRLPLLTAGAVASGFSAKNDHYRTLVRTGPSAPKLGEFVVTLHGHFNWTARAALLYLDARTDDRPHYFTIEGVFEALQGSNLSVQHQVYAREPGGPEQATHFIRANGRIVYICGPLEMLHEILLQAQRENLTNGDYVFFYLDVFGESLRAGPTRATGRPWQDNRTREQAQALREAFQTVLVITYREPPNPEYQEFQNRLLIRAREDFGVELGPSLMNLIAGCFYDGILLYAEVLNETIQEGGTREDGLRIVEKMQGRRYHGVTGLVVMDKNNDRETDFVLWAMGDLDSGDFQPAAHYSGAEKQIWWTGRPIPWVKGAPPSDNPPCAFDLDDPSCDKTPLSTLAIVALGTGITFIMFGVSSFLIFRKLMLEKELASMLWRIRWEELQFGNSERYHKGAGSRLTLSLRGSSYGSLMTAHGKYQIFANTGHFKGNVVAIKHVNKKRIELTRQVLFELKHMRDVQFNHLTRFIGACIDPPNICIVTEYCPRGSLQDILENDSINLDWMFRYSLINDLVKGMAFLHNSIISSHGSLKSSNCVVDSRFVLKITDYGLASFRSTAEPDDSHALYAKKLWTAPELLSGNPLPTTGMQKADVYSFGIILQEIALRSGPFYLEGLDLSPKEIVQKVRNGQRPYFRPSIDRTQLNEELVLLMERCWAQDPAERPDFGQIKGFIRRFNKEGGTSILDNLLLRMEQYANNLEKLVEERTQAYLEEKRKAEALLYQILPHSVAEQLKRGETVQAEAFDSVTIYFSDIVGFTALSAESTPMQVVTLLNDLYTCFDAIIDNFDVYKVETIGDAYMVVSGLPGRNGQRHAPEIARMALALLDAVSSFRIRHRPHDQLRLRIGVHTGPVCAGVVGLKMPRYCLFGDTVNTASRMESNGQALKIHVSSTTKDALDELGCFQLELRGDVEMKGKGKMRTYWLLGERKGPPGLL
How it was run: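 Pilot selectivity screen against hNpr2: HEK293 cGMP-sensor cells are treated with LOPAC1280 compounds, then with hNppC peptide at 1 nM final. The cGMP-driven luminescence change over 20 min at room temperature is the read-out.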

[17] = molecular target: T1, Tyrosine-protein phosphatase non-receptor type substrate 1 (Homo sapiens) + Leukocyte surface antigen CD47 (Homo sapiens); test: CD47-SIRPalpha protein protein interaction - Alpha assay qHTS validation (AID 1347059);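 further: bead proximity luminescence from CD47 binding SIRPalpha after compound preincubation with SIRPalpha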
How it was run: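 Binding is measured by AlphaScreen proximity: Ni-NTA acceptor beads capture His-CD47, streptavidin donor beads capture biotin-SIRPalpha. Each of three additions (SIRPalpha with compound, CD47, beads) incubates 30 min at room temperature protected from light.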

[18] = molecular target: Parathyroid hormone/parathyroid hormone-related peptide receptor (Homo sapiens) (UniProt Q03431); test: qHTS for PTHR1 Agonists: Optimization Screen against the NCGC LOPAC library (AID 1347079);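 further: GloSensor cAMP luminescence in HEK-293 GP2 cells expressing human PTHR1 with IBMX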
Parathyroid hormone/parathyroid hormone-related peptide receptor (Homo sapiens), sequence (Q03431 whole entry, looked up): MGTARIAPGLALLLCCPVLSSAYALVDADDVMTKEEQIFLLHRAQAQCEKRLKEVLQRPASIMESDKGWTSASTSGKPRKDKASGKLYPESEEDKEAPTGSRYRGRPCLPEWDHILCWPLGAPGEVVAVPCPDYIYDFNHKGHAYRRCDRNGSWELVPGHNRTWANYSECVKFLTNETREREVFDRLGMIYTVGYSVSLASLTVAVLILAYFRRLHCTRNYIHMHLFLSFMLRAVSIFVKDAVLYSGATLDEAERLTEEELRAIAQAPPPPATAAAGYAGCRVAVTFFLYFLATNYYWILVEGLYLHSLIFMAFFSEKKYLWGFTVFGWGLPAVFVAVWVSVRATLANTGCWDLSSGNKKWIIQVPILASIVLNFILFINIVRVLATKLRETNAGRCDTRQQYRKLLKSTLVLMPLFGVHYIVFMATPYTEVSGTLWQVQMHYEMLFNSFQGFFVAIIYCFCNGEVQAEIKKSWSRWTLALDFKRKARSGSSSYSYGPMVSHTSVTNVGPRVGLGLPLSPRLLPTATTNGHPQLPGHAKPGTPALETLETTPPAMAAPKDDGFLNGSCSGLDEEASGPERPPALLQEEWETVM
How it was run: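 Compounds were tested across a qHTS titration. PTHR1-expressing GP2 cells report cAMP rises via GloSensor luminescence after 1 hr compound exposure at 37C with IBMX present.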

Structure (SMILES) | Potency [1] | Potency [2] | Potency [3] | Potency [4] | Potency [5] | Potency [6] | Potency [7] | Potency [8] | Potency [9] | Potency [10] | Potency [11] | Potency [12] | outcome [13] | Potency [14] | Potency [15] | Potency [16] | Potency [17] | outcome [18]
CCC1(CCC(C)C)C(=O)NC(=O)NC1=O | inactive | inactive | inactive | inactive | inactive | inactive | inactive | inactive | inactive | inactive | inactive |  |  |  |  |  |  | 
CCO/N=C(\CC)C1=C(O)CC(c2c(C)cc(C)cc2C)CC1=O (configuration not stated) | inactive | inactive | inactive | inactive | inactive | inactive | inactive |  | inactive |  | inactive | inactive |  |  |  |  |  | 
CC1(N2CCC(n3c([C@@H]4CCCNC4)nc4ccccc43)CC2)CCCCCCC1 | 23.5 µM (active) and 20.6 µM (active) | 20.9 µM (active) | inactive | inactive | inactive | inactive | inactive |  | 11.8 µM (active) |  |  |  |  |  |  |  |  | 
O=S(=O)(O)C(F)(F)C(F)(F)C(F)(F)C(F)(F)C(F)(F)C(F)(F)C(F)(F)C(F)(F)F | inactive | inactive | inactive | inactive | inactive | inactive | inactive |  | inactive | inactive | inactive | inactive |  |  |  |  |  | 
COc1cc2cc(c1Cl)N(C)C(=O)C[C@H](OC(=O)C(C)C)[C@]1(C)O[C@H]1[C@H](C)[C@@H]1C[C@@](O)(NC(=O)O1)[C@H](OC)C=CC=C(C)C2 | 1 nM (active) | inactive | inactive | inactive | inactive | inactive | 0.208 µM (active) | 0.001 µM (active) | 0.001 µM (active) | 0.001 µM (active) | 3.85 µM (active) |  |  |  |  |  |  | 
C[C@@H]1CC[C@H]2[C@@H](C)C(=O)O[C@@H]3O[C@@]4(C)CC[C@H]1[C@]32OO4 | inactive | inactive | inactive | inactive | inactive | inactive | inactive | inactive | inactive | 11.8 µM (active) |  |  |  |  |  |  |  | 
c1cc2ccc3cccc4ccc(c1)c2c34 | inactive | inactive | inactive | inactive |  | inactive | inactive | inactive | inactive |  | inactive |  |  |  |  |  |  | 
O=[N+]([O-])c1ccc([As](=O)(O)O)cc1 | inactive | inactive | inactive | inactive | inactive | inactive | inactive | inactive | inactive | inactive | inactive |  |  |  |  |  |  | 
O=C(Oc1ccc([N+](=O)[O-])cc1)N1CCC(C(O)(c2ccc3c(c2)OCO3)c2ccc3c(c2)OCO3)CC1 | inactive | inactive | inactive | 24.3 µM (active) | 3.06 µM (active) | inactive | inactive |  |  | 16.6 µM (active) |  | inactive |  |  |  |  |  | 
CC[C@H]1C=CC=CC[C@@H](C)[C@H](O)[C@@](C)(O)C(=O)[C@@H](C)[C@H](O)[C@@H](C)C(=O)[C@@H](C)[C@H](O)[C@@H](C)C=CC(=O)O[C@@H]2[C@@H](C)[C@H](CC1)O[C@]1(CC[C@H](C)[C@H](C[C@@H](C)O)O1)[C@H]2C | 1050 nM (active) | 18.7 µM (active) | 0.137 µM (active) | 0.0863 µM (active) | 0.0968 µM (active) | 0.0769 µM (active) |  | 0.264 µM (active) |  | 0.0033 µM (active) | 0.0022 µM (active) | 0.0037 µM (active) |  |  |  |  |  | 
CN(C)[C@@H]1C(=O)C(C(N)=O)=C(O)[C@@]2(O)C(=O)C3=C(O)c4c(O)cccc4[C@@](C)(O)[C@H]3[C@H](O)[C@@H]12 | inactive | inactive | inactive | inactive | inactive | inactive | inactive |  | inactive | inactive | inactive | inactive |  |  |  |  |  | 
ClC1=C(Cl)[C@]2(Cl)[C@@H]3[C@@H]4C[C@@H]([C@H]5O[C@@H]45)[C@@H]3[C@@]1(Cl)C2(Cl)Cl | inactive | inactive | inactive | inactive | inactive | inactive | inactive |  |  | 19.3 µM (active) |  |  |  |  |  |  |  | 
CCCCOC(=O)c1ccccc1C(=O)OCc1ccccc1 | inactive | inactive | inactive | inactive | inactive | inactive | inactive |  | inactive | inactive | inactive | inactive |  |  |  |  |  | 
COCC1(CO)C(=O)C2CCN1CC2 (configuration not stated) | inactive | inactive | inactive | inactive | 12.2 µM (active) |  | 20.8 µM (active) | 2.09 µM (active) | 2.35 µM (active) | 1.18 µM (active) | 1.22 µM (active) |  |  |  |  |  |  | 
C[C@]12CC[C@H](O)CC1=CC[C@H]1[C@H]3CCC(=O)[C@@]3(C)CC[C@@H]12 | inactive | inactive | inactive | inactive | inactive | inactive | inactive |  | 18.7 µM (active) | 16.6 µM (active) | inactive |  |  |  |  |  |  | 
OCCCBr | inactive | inactive | inactive | inactive | inactive | inactive | inactive | inactive | inactive | inactive | inactive |  |  |  |  |  |  | 
CCCCC(CC)COC(=O)c1ccccc1C(=O)OCC(CC)CCCC (configuration not stated) | inactive | inactive | inactive | inactive | inactive | inactive | inactive | inactive | inactive | inactive | inactive |  |  |  |  |  |  | 
CCCCCCCCc1ccc(O)cc1 | inactive | inactive | inactive | inactive | inactive | inactive |  |  |  |  |  | inactive |  |  |  |  |  | 
O=[N+]([O-])c1ncc[nH]1 | inactive | inactive | inactive | inactive | inactive | inactive | inactive | inactive | inactive | inactive | inactive |  |  |  |  |  |  | 
CC(C)NCC(O)c1ccc([N+](=O)[O-])cc1 (configuration not stated) | inactive | inactive | inactive | inactive | inactive | inactive | inactive |  | inactive | inactive | inactive |  |  |  |  |  |  | 
COC(=O)c1cncn1C(C)c1ccccc1 (configuration not stated) | inactive | inactive | inactive | inactive | inactive | inactive | inactive |  | inactive | inactive | inactive |  |  |  |  |  |  | 
C[C@](O)(COc1ccc(C#N)cc1)C(=O)Nc1ccc(C#N)c(C(F)(F)F)c1 | inactive | inactive | inactive | 38.5 µM (active) |  |  | inactive |  |  |  |  |  |  |  |  |  |  | 
NC(CP(=O)(O)O)C(=O)O (configuration not stated) |  |  |  |  |  |  |  |  |  |  |  |  | inactive |  |  |  |  | 
C[C@]12CCC3C(CC[C@H]4C[C@H](O)CC[C@]34C)C1CC[C@@H]2C(=O)CO (some centres not stated) |  | inactive | inactive | inactive | inactive | inactive |  |  |  |  |  |  | inactive | inactive | inactive | inactive | inactive | inactive
